Results on 34 compounds are retold here after PubChem BioAssay.

Tumor necrosis factor receptor superfamily member 10B (Homo sapiens), sequence (O14763 whole entry, looked up): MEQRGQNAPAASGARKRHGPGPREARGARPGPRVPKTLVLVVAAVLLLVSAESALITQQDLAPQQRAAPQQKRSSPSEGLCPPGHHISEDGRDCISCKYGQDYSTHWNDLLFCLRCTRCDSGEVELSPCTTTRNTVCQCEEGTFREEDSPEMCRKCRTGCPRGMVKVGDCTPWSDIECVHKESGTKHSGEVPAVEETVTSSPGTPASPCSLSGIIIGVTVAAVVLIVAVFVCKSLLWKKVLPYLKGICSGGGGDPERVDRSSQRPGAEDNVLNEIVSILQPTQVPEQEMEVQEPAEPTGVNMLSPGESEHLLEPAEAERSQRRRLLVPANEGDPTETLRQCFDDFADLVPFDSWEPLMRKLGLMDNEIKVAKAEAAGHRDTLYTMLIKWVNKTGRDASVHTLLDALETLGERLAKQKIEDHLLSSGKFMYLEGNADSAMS

One experiment has as its target Tumor necrosis factor receptor superfamily member 10B (Homo sapiens) (UniProt O14763). As to the kind of experiment: viability loss of caspase-8 NB7 cells with TRAIL – with/without TRAIL, luminescence panel, confirmation (AID 651596). The settings on record: NB7 neuroblastoma + caspase-8, TRAIL sensitization, NB7 Caspase-8, with TRAIL, mean of runs, at 10 µM, stronger effect = higher value.
As for `CCC(C)C1NC(=O)C(NC(=O)C(CC(C)C)N(C)C(=O)C2CCCN2C(=O)C(C)O)C(C)OC(=O)C(Cc2ccc(OC)cc2)N(C)C(=O)C2CCCN2C(=O)C(CC(C)C)NC(=O)[C@H](C)C(=O)[C@H](C(C)C)OC(=O)CC1O` (stereo partly drawn), the activity was 96.9%.
On the same count and under the same terms, under `Nc1ncnc2c1ccn2[C@@H]1O[C@H](CO)[C@@H](O)[C@H]1O` stands 97.7%.
In the case of `Clc1ccc(C[n+]2c(-c3ccccc3)cc(-c3ccccc3)cc2-c2ccccc2)cc1`, the activity turned out to be 79.1%.
With `CCCCCCCCCCCCCCCC[N+](C)(C)C`, the activity stood at 96.8%.
The same measure, in the same setting: under `CCCOC(=O)c1ccc(-[n+]2c(-c3ccccc3)cc(-c3ccccc3)cc2-c2ccccc2)cc1` stands 74.7%.
Same read-out and setting: then `CC12CCC3C(CCC4(O)CC(O)CCC34C=NO)C1(O)CCC2C1=COC(=O)C1` (stereo not drawn), with 91%; and `CCOC(=O)[C@]12Cc3cc(C)ccc3[C@H]1N(C1CCCCC1)C(=O)c1ccccc12`, with 95.3%; and `O=c1[nH]c2ccccc2n1C1CCN(C(c2cc3ccccc3o2)c2nnnn2Cc2ccccc2)CC1` (stereo not drawn), with 73.2%.
On the same count and under the same terms, under `CNC(=O)Oc1ccc(-c2cn3cc(C)ccc3n2)cc1` stands 95.7%; under `O=c1[nH]c2ccccc2n1C1CCN(C(CCc2ccccc2)c2nnnn2Cc2ccccc2)CC1` (stereo not drawn), 95.3%; under `COC(=O)C12OCC34C(CC5C(C)=C(O)C(=O)CC5(C)C3C(O)C1O)OC(=O)C(OC(=O)/C=C(\C)C(C)C)C24` (stereo not drawn), 94.8%.
As to `CC1CCOC(=O)C=CC=CC(=O)OC2CC3OC4C5OC5(C)C(O)CC4(COC(=O)C1O)C2(C)C31CO1` (stereo not drawn), the activity worked out at 93.7%.
Still for that read-out and setting: under `CCOC(=O)[C@]12Cc3cc(OC)ccc3[C@H]1N(C1CCCCC1)C(=O)c1cc(OC)ccc12` stands 57.6%; under `CCOC(=O)[C@]12Cc3cc(Cl)ccc3[C@H]1N(Cc1ccccc1)C(=O)c1cc(OC)ccc12`, 91.9%.
As to `CCOC(=O)[C@]12Cc3ccc(C)cc3[C@H]1N(C1CCCCC1)C(=O)c1cc(OC)ccc12`, the activity was found to be 97.5%.
Still for that read-out and setting: then `CC[C@H](C)[C@@H]1NC(=O)CNC(=O)c2csc(n2)[C@H](C(C)(C)O)OC(=O)C(C)(C)[C@H](CCCC(C)(Cl)Cl)OC(=O)c2csc1n2`, with 53.5%; and `CCOC(=O)C(=CNc1ccc(C(O)(C(=O)OCC)C(F)(F)F)cc1C)C(=O)OCC` (stereo not drawn), with -5.97%; and `CC1CC(C)CC(C)C(O)C(C#N)=CC=CCC(C2CCCC2C(=O)O)OC(=O)CC(O)C(C)C1` (stereo not drawn), with 94%.
Regarding `CC(C)N(C(=O)CCl)c1ccccc1`, the activity amounted to 98%.
The same measure, in the same setting: under `CNC(=O)O/N=C(\N)Cc1csc2ccc(Cl)cc12` stands 87.3%; under `CCOC(=O)[C@]12Cc3cc(C)ccc3[C@H]1N(C(C)C)C(=O)c1ccccc12`, 44.4%.
Still for that read-out and setting: then `CCOC(=O)[C@]12Cc3cc(OC)ccc3[C@H]1N(C1CCCCC1)C(=O)c1ccccc12`, with 91.9%; and `CC12CCC(O)CC1CCC1C2CCC2(C)C(C3=CC(=O)OC3)CCC12O` (stereo not drawn), with 87.3%; and `CCCCCN1C(=O)c2ccccc2[C@@]2(C(=O)OCC)Cc3cc(OC)ccc3[C@@H]12`, with 47.4%.
With `COc1ccc(-n2nnnc2C(c2cc3ccccc3o2)N2CCC(n3c(=O)[nH]c4ccccc43)CC2)cc1` (stereo not drawn), the activity came to 69.4%.
Consider `COc1ccc(CC2NCC(O)C2OC(C)=O)cc1` (stereo not drawn), for which the activity came to 90.1%.
Same read-out and setting: under `Cc1ccc(-c2cc(-c3ccccc3)cc(-c3ccccc3)[n+]2-c2ccccc2)cc1` stands 96.6%.
On the same count and under the same terms, then `C=CCn1c(O)c(C(CC)=NCc2cc(OC)cc(OC)c2)c(=O)[nH]c1=O`, with 46.4%; and `C=CCn1c(O)c(C(C)=NCc2cc(OC)cc(OC)c2)c(=O)[nH]c1=O`, with 79.5%; and `C[C@H]1O[C@@H](OC2CC[C@]3(C=O)[C@H]4CC[C@]5(C)[C@@H](C6=CC(=O)OC6)CC[C@]5(O)[C@@H]4CC[C@]3(O)C2)CC2OC(C)(C)OC21` (stereo partly drawn), with 85.6%.
With `CCOC(=O)[C@]12Cc3cc(Cl)ccc3[C@H]1N(CC(=O)OC)C(=O)c1ccccc12`, the activity was determined as 40.5%.
`CC1=CC2OC3CC4OC(=O)C=CC=CC(=O)OCCC(C)C(O)C(=O)OCC2(CC1O)C4(C)C31CO1` (stereo not drawn): the activity is 92.9%.
On the same count and under the same terms, under `CC12CCC(O)CC1CCC1C2CCC2(C)C(C3=CC(=O)OC3)C(O)CC12O` (stereo not drawn) stands 80.4%.
Take `NC(=S)c1cn(C2OC(CO)C(O)C2O)c2ncnc(N)c12` (stereo not drawn): the activity is 59.4%.

Test system in a further experiment: not listed separately
The experiment is described as above. The settings on record: NB7 neuroblastoma + caspase-8, without TRAIL, NB7 Caspase-8, without TRAIL, mean of runs, at 10 µM.
Turning to `CCC(C)C1NC(=O)C(NC(=O)C(CC(C)C)N(C)C(=O)C2CCCN2C(=O)C(C)O)C(C)OC(=O)C(Cc2ccc(OC)cc2)N(C)C(=O)C2CCCN2C(=O)C(CC(C)C)NC(=O)[C@H](C)C(=O)[C@H](C(C)C)OC(=O)CC1O` (stereo partly drawn), the activity was 98.2%.
`Nc1ncnc2c1ccn2[C@@H]1O[C@H](CO)[C@@H](O)[C@H]1O`: the activity was 97.9%.
As to `Clc1ccc(C[n+]2c(-c3ccccc3)cc(-c3ccccc3)cc2-c2ccccc2)cc1`, the activity stood at 65.9%.
For `CCCCCCCCCCCCCCCC[N+](C)(C)C`, the activity worked out at 96.8%.
`CCCOC(=O)c1ccc(-[n+]2c(-c3ccccc3)cc(-c3ccccc3)cc2-c2ccccc2)cc1`: the activity amounted to 68.3%.
With `CC12CCC3C(CCC4(O)CC(O)CCC34C=NO)C1(O)CCC2C1=COC(=O)C1` (stereo not drawn), the activity stood at 92.7%.
On the same count and under the same terms, under `CCOC(=O)[C@]12Cc3cc(C)ccc3[C@H]1N(C1CCCCC1)C(=O)c1ccccc12` stands 96.5%; under `O=c1[nH]c2ccccc2n1C1CCN(C(c2cc3ccccc3o2)c2nnnn2Cc2ccccc2)CC1` (stereo not drawn), 75.7%.
Still for that read-out and setting: under `CNC(=O)Oc1ccc(-c2cn3cc(C)ccc3n2)cc1` stands 95.5%; under `O=c1[nH]c2ccccc2n1C1CCN(C(CCc2ccccc2)c2nnnn2Cc2ccccc2)CC1` (stereo not drawn), 92.7%; under `COC(=O)C12OCC34C(CC5C(C)=C(O)C(=O)CC5(C)C3C(O)C1O)OC(=O)C(OC(=O)/C=C(\C)C(C)C)C24` (stereo not drawn), 97.5%.
On the same count and under the same terms, under `CC1CCOC(=O)C=CC=CC(=O)OC2CC3OC4C5OC5(C)C(O)CC4(COC(=O)C1O)C2(C)C31CO1` (stereo not drawn) stands 97.2%; under `CCOC(=O)[C@]12Cc3cc(OC)ccc3[C@H]1N(C1CCCCC1)C(=O)c1cc(OC)ccc12`, 75.7%; under `CCOC(=O)[C@]12Cc3cc(Cl)ccc3[C@H]1N(Cc1ccccc1)C(=O)c1cc(OC)ccc12`, 97.9%.
`CCOC(=O)[C@]12Cc3ccc(C)cc3[C@H]1N(C1CCCCC1)C(=O)c1cc(OC)ccc12`: the activity was 98%.
Regarding `CC[C@H](C)[C@@H]1NC(=O)CNC(=O)c2csc(n2)[C@H](C(C)(C)O)OC(=O)C(C)(C)[C@H](CCCC(C)(Cl)Cl)OC(=O)c2csc1n2`, the activity was 78.6%.
The same measure, in the same setting: then `CCOC(=O)C(=CNc1ccc(C(O)(C(=O)OCC)C(F)(F)F)cc1C)C(=O)OCC` (stereo not drawn), with 6.08%; and `CC1CC(C)CC(C)C(O)C(C#N)=CC=CCC(C2CCCC2C(=O)O)OC(=O)CC(O)C(C)C1` (stereo not drawn), with 98.7%; and `CC(C)N(C(=O)CCl)c1ccccc1`, with 98.3%.
Consider `CNC(=O)O/N=C(\N)Cc1csc2ccc(Cl)cc12`, for which the activity amounted to 91.2%.
Same read-out and setting: under `CCOC(=O)[C@]12Cc3cc(C)ccc3[C@H]1N(C(C)C)C(=O)c1ccccc12` stands 63.6%.
Still for that read-out and setting: then `CCOC(=O)[C@]12Cc3cc(OC)ccc3[C@H]1N(C1CCCCC1)C(=O)c1ccccc12`, with 94.1%; and `CC12CCC(O)CC1CCC1C2CCC2(C)C(C3=CC(=O)OC3)CCC12O` (stereo not drawn), with 91.6%; and `CCCCCN1C(=O)c2ccccc2[C@@]2(C(=O)OCC)Cc3cc(OC)ccc3[C@@H]12`, with 63%.
For `COc1ccc(-n2nnnc2C(c2cc3ccccc3o2)N2CCC(n3c(=O)[nH]c4ccccc43)CC2)cc1` (stereo not drawn), the activity turned out to be 62.5%.
Consider `COc1ccc(CC2NCC(O)C2OC(C)=O)cc1` (stereo not drawn), for which the activity was 93.8%.
The same measure, in the same setting: then `Cc1ccc(-c2cc(-c3ccccc3)cc(-c3ccccc3)[n+]2-c2ccccc2)cc1`, with 87.8%; and `C=CCn1c(O)c(C(CC)=NCc2cc(OC)cc(OC)c2)c(=O)[nH]c1=O`, with 37.5%.
Still for that read-out and setting: then `C=CCn1c(O)c(C(C)=NCc2cc(OC)cc(OC)c2)c(=O)[nH]c1=O`, with 84.8%.
The same measure, in the same setting: under `C[C@H]1O[C@@H](OC2CC[C@]3(C=O)[C@H]4CC[C@]5(C)[C@@H](C6=CC(=O)OC6)CC[C@]5(O)[C@@H]4CC[C@]3(O)C2)CC2OC(C)(C)OC21` (stereo partly drawn) stands 92.4%; under `CCOC(=O)[C@]12Cc3cc(Cl)ccc3[C@H]1N(CC(=O)OC)C(=O)c1ccccc12`, 64%; under `CC1=CC2OC3CC4OC(=O)C=CC=CC(=O)OCCC(C)C(O)C(=O)OCC2(CC1O)C4(C)C31CO1` (stereo not drawn), 96.9%.
Turning to `CC12CCC(O)CC1CCC1C2CCC2(C)C(C3=CC(=O)OC3)C(O)CC12O` (stereo not drawn), the activity was determined as 53.5%.
In the case of `NC(=S)c1cn(C2OC(CO)C(O)C2O)c2ncnc(N)c12` (stereo not drawn), the activity came to 91.2%.
